tim23-1 inh: tim23-1 yeast growth inhibition | inhibition, % at 20 µM | S. cerevisiae tim23-1 growth, BacTiter-Glo luminescence, 24 h | 330,000 tested, 1.3% active;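 active = growth inhibition of the mutant yeast at or above 50%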;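 also: temperature-sensitive mutant grown at 25 °C; plate controls were DMSO-treated mutant yeast for no effect and medium wells lacking yeast for full effect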
tim10-1 inh: inhibits growth of tim10-1 mutant yeast; S. cerevisiae tim10-1 ts strain growth, BacTiter-Glo, 24 h; inhibition, % at 20 µM; AID 463190; 330,000 tested, 2.2% active;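 active = inhibition of at least 40%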;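 also: mutant grown at 25 °C; 0% = DMSO wells with yeast and 100% = wells holding no yeast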
NLRP3 yeast inh: NALP3 inhibition in yeast; 330,000 tested, 0.39% active; AID 2825; Yeast reconstituted NLRP3/ASC/caspase-1, beta-gal luminescence, 24 h; inhibition, % at 10 µM;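 active = inhibition of 50% or more; inactive = inhibition below 50%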;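 also: plate controls were induced DMSO wells for no effect and uninduced yeast grown without galactose for full effect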
TIM10 inh: growth inhibitors of TIM10 yeast strain. S. cerevisiae TIM10 strain growth, BacTiter-Glo luminescence, 24 h. inhibition, % at 10 µM. 330,000 tested, 1.4% active;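 active = inhibition of 40% or more at the single tested concentration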;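 also: wild-type TIM10 isogenic control strain grown at permissive 25 °C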
NALP1 yeast inh: blocks the NALP1 inflammasome reconstituted in yeast | S. cerevisiae NALP1/ASC/caspase-1 growth, X-gal OD620, 72 h | AID 2071 | 280,000 tested, 0.61% active | inhibition, % at 10 µM; in the data active = inhibition mostly above about 24%, no sharp cut-off; inactive = mostly below about 32%
V-ATPase pHluor: alters yeast V-ATPase proton transport. S. cerevisiae, pHLuorin cytosolic pH fluorescence. response, % at 10 µM. 350,000 tested, 0.37% active; in the data active = response mostly above about 7.3%, no sharp cut-off; inactive = mostly below about 5.4%; also: actives read high
NALP3 confirm: NALP3 inhibition confirmation in yeast; AID 435006; inhibition, % at 10 µM; shares compounds with NLRP3 yeast inh; 1,300 tested, 81% active; yeast expressing human NALP3, luminescence; in the data active = inhibition above about 48%
Casp1-ASC yeast: active in yeast caspase-1-ASC counter-screen for NALP3 inhibitors; 1,000 tested, 66% active; yeast expressing Caspase-1-ASC, luminescence counter screen; shares compounds with NLRP3 yeast inh; AID 488784; inhibition, % at 10 µM
NALP3 yeast rt: retest-confirmed inhibitor of NALP3 in yeast | shares compounds with NLRP3 yeast inh | yeast expressing human NALP3, luminescence read-out | inhibition, % at 10 µM | 1,000 tested, 53% active
* = called active by the depositor; . = no result given. The list is not random: actives were taken first. Their share in the collection is about 4.2%. Rule as the data show it, unless noted: active = inhibition above about 50%; inactive = the rest.

SMILES | tim23-1 inh | tim10-1 inh | NLRP3 yeast inh | TIM10 inh | NALP1 yeast inh | V-ATPase pHluor | NALP3 confirm | Casp1-ASC yeast | NALP3 yeast rt
COC(=O)c1sccc1NC(=O)c1ccc(Br)o1 | 8.0 | 2.8 | 52.6* | -1.2 | 3.4 | 3.5 | 38.2 | 33.7 | 45.8
Cc1ccc(/C=N/N(C)S(=O)(=O)c2ccc(C)cc2)cc1 | 24.5 | 17.4 | 51.1* | 2.7 | 2.3 | 0.0 | 58.1* | 58.0* | 33.1
Cc1ccc(S(=O)(=O)Nc2ccccc2C(=O)N2CCCCCC2)cc1 | 26.9 | 3.7 | -2.7 | -0.1 | 7.3 | -2.1 | . | . | .
CCOc1cc(/C=N/Nc2cc(C)nc(-n3nc(C)cc3C)n2)ccc1O | 4.8 | 12.8 | 76.7* | -4.4 | 4.7 | -0.4 | 54.0* | 18.8 | 35.6
CCCCCNC(=O)C(=O)C1C(=O)Nc2ccccc21 (configuration not stated) | 3.0 | -40.4 | 52.3* | 5.8 | . | 0.8 | 70.7* | 42.8 | 51.1*
Cc1nn(CC(=O)NCCc2cccs2)c(=O)c2cc3ccccc3n12 | 2.8 | 4.7 | -3.8 | -12.5 | 6.9 | 2.0 | . | . | .
Cc1cnc2c(N)cc(C)c(C)c2c1 | . | . | . | . | . | 1.6 | . | . | .
CCOC(=O)/C(C#N)=C/c1cc2ccccc2nc1N1CCCCC1 | 23.4 | 30.4 | -10.1 | 11.8 | -1.6 | -0.4 | . | . | .
NCCNC[C@@H]1COC2(CCCCCCCCCCC2)O1 | -17.4 | -10.7 | 58.6* | 4.0 | 27.0 | 0.4 | 74.5* | . | .
O=C(c1ccc(N2CCN(S(=O)(=O)c3ccccc3)CC2)c([N+](=O)[O-])c1)N1CCOCC1 | 12.4 | 8.9 | 20.0 | 4.2 | 9.8 | -2.9 | . | . | .
COC(=O)C1C(C(=O)OC)C1(c1ccccc1)c1ccccc1 (configuration not stated) | 23.6 | 28.5 | -138.0 | 23.2 | 0.4 | 2.6 | -37.7 | . | .
COc1ccc(CCNC(=O)c2ccc3ccccc3n2)cc1 | 14.5 | -30.1 | 52.3* | 2.2 | 11.6 | -4.3 | 67.2* | 41.3 | 29.5
Cc1cc(C)c(C)c(S(=O)(=O)NC2CCCCC2)c1C | 36.3 | 20.8 | 52.7* | 11.0 | 2.6 | -3.3 | 45.7 | 38.5 | 27.1
O=C(Nc1c(F)cccc1F)C(c1ccccc1)c1ccccc1 | 14.8 | 8.3 | 10.6 | 9.4 | . | -3.5 | . | . | .
Cc1cccc(NC(=O)c2ccc(S(=O)(=O)N3CCCCC3)cc2)c1 | 33.1 | 21.6 | 52.0* | 22.9 | 19.2 | 0.4 | 60.0* | 59.9* | 51.9*
Cc1cccc(OCCCn2ccnc2)c1 | 2.6 | 15.0 | 0.4 | 0.4 | 25.4 | -1.4 | . | . | .
COC(c1ccccc1)c1nnc(CCC(=O)NCCCc2ccccc2)o1 (configuration not stated) | 13.0 | 8.4 | 5.1 | -9.8 | 12.8 | 3.0 | . | . | .
Cc1ccc([C@H]2C[C@H](O)[C@@H](n3cc(C4CC4)nn3)CN2C(=O)C2CCCCC2)cc1 | . | . | . | . | . | 1.8 | . | . | .
C=C1/C=C(\C)[C@](C)(O)C[C@H](O)CC(=O)[C@H](O)[C@@H](O)[C@H](C)C[C@H](C)OC(=O)/C(C)=C/CC/C=C/[C@@H]2O[C@H]2C[C@H](C)C1 | 4.4 | -33.3 | 83.2* | 32.0 | . | . | 88.7* | . | .
O=C1C=C(c2ccc3ccccc3c2)C[C@@H](c2ccc(Cl)cc2)C1 | -0.1 | -6.6 | 4.5 | 8.7 | . | -6.5 | . | . | .
O=C(O)CCNC(=O)c1ccc(NC(=O)Cc2ccc(Cl)cc2)cc1 | 8.9 | 2.9 | 17.3 | -5.9 | -3.8 | -1.1 | . | . | .
C/C(=N\NC(=S)NCc1ccccc1)c1ccc2ccccc2c1OC(F)F | 34.1 | 24.7 | 56.1* | 39.2 | -4.7 | 1.2 | 15.8 | . | .
O=c1c2ccccc2nnn1Cc1ccc(Br)cc1 | -2.2 | 21.2 | 50.3* | 6.7 | 14.3 | -0.2 | 65.9* | 56.9* | 58.4*
CN1CC(c2ccccc2Cl)C2(COc3ccccc3C2=O)C12C(=O)Nc1ccccc12 (configuration not stated) | 38.8 | 30.7 | 7.5 | 25.9 | 9.0 | 1.9 | . | . | .
COc1ccc(/C=C2\CCCC(C(=O)C(F)(F)F)=C2O)cc1 | 3.5 | 39.6 | 0.5 | 25.5 | 31.3 | -3.3 | . | . | .
SMILES | tim23-1 inh | tim10-1 inh | NLRP3 yeast inh | TIM10 inh | NALP1 yeast inh | V-ATPase pHluor | NALP3 confirm | Casp1-ASC yeast | NALP3 yeast rt
COc1ccc2cc3cc(C(=O)Nc4ccc5c(c4)OCO5)oc3nc2c1 | -6.9 | -3.0 | 15.8 | -8.3 | 4.7 | -1.8 | . | . | .
COC(=O)c1ccc(-c2nc3ccccc3[nH]2)cc1 | 10.7 | -82.2 | 63.3* | -9.0 | 45.5 | 2.0 | 38.0 | . | .
O=C(NCCCCc1ccccc1)c1cccc(Br)c1 | 5.4 | -19.2 | 52.9* | -15.6 | 23.8 | -0.6 | 68.8* | 57.4* | 39.8
CCC(=O)N(c1nnc(SCC(=O)NN2C(=O)NC3(CCCCC3)C2=O)s1)C1CC1 | -9.7 | -16.0 | 2.0 | 9.0 | . | -1.4 | . | . | .
C=CCOc1cccc(/C=N/NC(=O)CN2CCCCC2)c1 | -1.5 | 0.3 | 0.1 | 3.2 | 6.6 | -0.7 | . | . | .
O=C(NCCCn1ccnc1)c1cccc(S(=O)(=O)N2CCCCCC2)c1 | -0.3 | 15.7 | -4.9 | -10.9 | -15.8 | -2.2 | . | . | .
Cc1ccc2sc(NC(=O)CSc3nc(C)cc(C)c3C#N)nc2c1 | 17.8 | 4.2 | 51.1* | 6.8 | 12.7 | -2.2 | 40.8 | 10.6 | 17.2
COc1ccc(CC(=O)Nc2ccc(-c3noc(-c4cc(OC)c(OC)c(OC)c4)n3)cc2)cc1 | 6.6 | 3.7 | 57.9* | 9.7 | 4.0 | -0.6 | 23.5 | . | .
COc1ccc(C2c3sc(=O)[nH]c3SC3C4CCC(C4)C23)cc1 (configuration not stated) | 29.4 | 28.1 | 51.4* | 19.1 | 37.5 | 4.4 | 52.5* | . | .
O=C(Nc1ccccc1)ON=C1CCCC1 | 39.3 | 34.3 | 13.7 | 39.8 | 39.5 | 3.1 | . | . | .
Cc1cccnc1Nc1nc(-c2ccccn2)cs1 | 10.2 | -29.5 | 73.7* | 34.5 | 12.0 | 3.2 | 84.2* | 97.2* | 92.2*
Cc1ccc(S(=O)(=O)CCC(=O)OCC(=O)Nc2cc(S(=O)(=O)N3CCOCC3)ccc2Cl)cc1 | . | . | . | . | . | 3.3 | . | . | .
Cc1nc2ccccc2c(N)c1C(=O)/C=C/c1ccccc1 | 31.8 | 3.8 | 74.7* | 4.0 | 18.4 | 2.8 | 74.2* | 55.9* | 37.8
COc1ccc(-c2csc3ncnc(Cl)c23)cc1 | 18.3 | 35.7 | 7.2 | -5.1 | 7.9 | 1.3 | . | . | .
Cc1ccc(NC(=O)COC(=O)c2nn(C)c(=O)c3ccccc23)cc1F | 12.5 | -19.3 | -1.9 | 9.9 | . | 0.4 | . | . | .
O=C(NCc1ccc(Cl)cc1)c1ccc(OCC2CCCO2)cc1 (configuration not stated) | 5.3 | 23.8 | 24.6 | -8.6 | 27.5 | -2.0 | . | . | .
Clc1ccc(-n2nnnc2-c2cnc3ccc(Cl)cc3c2-c2ccccc2)cc1 | 37.6 | -23.6 | 9.0 | 0.7 | . | -1.8 | . | . | .
CC(=O)Nc1ccc2nc(-c3ccco3)[nH]c2c1 | 2.5 | -12.0 | 3.2 | -11.3 | 12.1 | -3.3 | . | . | .

Screening results (PubChem BioAssay)
